# Measured values taken from PubChem BioAssay (NCI).
# This is part of a sample that, as a whole, favours compounds with a hit. Of some 83,000 tested, about 20% had one in any assay.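 Treatment: one concentration, 48 hours, 96-well format. Scoring: percent growth, with anything below 10 considered active.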 A number with no mark means an inactive call. The source made the active and inactive calls.
# Tested on: HS 578T breast
# Test: NCI-60 one-dose screen, 48 h (100 = growth as untreated, 0 = no growth, -100 = all killed)
# Conditions: 10 µM
row,Structure (SMILES),growth
1,CCOC(=O)c1cc(C(=O)c2cc(OC)c(OC)c(OC)c2)n2ncc3ccccc3c12,85.5%
2,Cc1c(Cl)cccc1NC(=O)CCCl,104%
3,Cc1ccc(S(=O)(=O)N(C)CCCCCC(=O)O)cc1,108%
4,COc1cc(-c2nn(-c3cccc(NC(=O)NCCNS(=O)(=O)c4ccc(Cl)cc4)c3)cc2-c2ccncc2)ccc1Cl,18.8%
5,CC(=O)Oc1cc(OC(C)=O)c2ccccc2c1OC(C)=O,83%
6,COc1cc(-c2nn(-c3cccc(NC(=O)CN4CCOCC4)c3)cc2-c2cccnc2)ccc1Cl,76.3%
7,Cc1ccc(NCCNCC(C)(C)O)c2c(=O)c3ccc(Cl)cc3sc12,50.4%
8,COC(=O)C1(O)NC(=C(C#N)C#N)C(C#N)=C1C(=O)c1ccc(OC)c(OC)c1 (stereo not given),95.9%
9,CCN(CC)CCOc1ccc2c(c1O)C(=O)c1ccccc1C2=O,84.6%
10,COc1cc(-c2nn(-c3ccc(NC(=O)NCCCNC(=O)c4ccccc4)cc3)cc2-c2ccncc2)ccc1Cl,40%
11,COc1ccc2nc(-c3ccc(Cl)cc3)cc(-c3nnc(SC/C(=N\O)c4ccccc4)n3-c3ccccc3)c2c1,92.8%
12,CCOS(=O)(=O)c1c(C(C)C)cc(C(C)C)cc1C(C)C,103%
13,O=S(=O)(O)c1cccc(Nc2ccc3ccccc3c2)c1,96.6%
14,CN(C)CCCSc1ccccc1NC1=C(Cl)C(=O)C(Nc2ccccc2SCCCN(C)C)=C(Cl)C1=O,87.1%
15,Brc1ccc2c(c1)-c1ccccc1C1=NCCN12,37%
16,CC(C)CCN(CCC(C)C)CC(=O)Nc1ccc(S(=O)(=O)c2ccc(NC(=O)CN(CCC(C)C)CCC(C)C)cc2)cc1,65.3%
17,CCNCC(=O)Nc1ccc(C(=O)OCC)cc1,97.4%
18,O=C(NCCCNS(=O)(=O)c1ccc(Cl)cc1)Nc1ccc(-n2cc(-c3ccncc3)c(-c3ccc(Cl)c(O)c3)n2)cc1,40.9%
19,C1CN(CC2CCC(CN3CCOCC3)O2)CCO1 (stereo not given),104%
20,CCN(CC)CC(=O)N(CC)c1ccc(C)c(Cl)c1,100%

row,Structure (SMILES),growth
1,CC(CN(C)C)Oc1ccc(OC(C)CN(C)C)c2c1C(=O)c1ccccc1C2=O (stereo not given),70%
2,O=C1c2ccccc2C(=O)c2c1ccc(C(Br)Br)c2[N+](=O)[O-],103%
3,COc1cc(-c2nn(-c3cccc(NC(=O)CCN4CCN(c5ccccc5)CC4)c3)cc2-c2ccncc2)ccc1Cl,31.8%
4,O=C(Nc1ccc(F)cc1)c1cc2ccccc2cc1O,87.9%
5,O=C(Nc1ccc2c(O)cc(S(=O)(=O)O)cc2c1)c1ccc([N+](=O)[O-])cc1,103%
6,CN(C)CCCOc1cccc(NC2=C(Cl)C(=O)C(Nc3cccc(OCCCN(C)C)c3)=C(Cl)C2=O)c1,-2.49% (active)
7,COc1cc(OC)c2c(=O)c(O)c(-c3ccccc3)oc2c1,88.9%
8,CC(=O)Nc1ccc(CC[C@H]2CCC/C=C/[C@@H]3C[C@H](O)C[C@H]3[C@H](O)/C=C/C(=O)O2)cc1,34.9%
9,Nc1ncnc2c1ncn2C1(CO)OCC(O)C(O)C1O (stereo not given),104%
10,O=C(Nc1cccc2c1CCCC2)c1cc2ccccc2cc1O,47.5%
11,CN(C)CCCOc1ccccc1NC1=C(Cl)C(=O)C(Nc2ccccc2OCCCN(C)C)=C(Cl)C1=O,10.8%
12,O=C(N/N=C/c1ccc([N+](=O)[O-])cc1)c1ccccc1Nc1cccc(C(F)(F)F)c1,7.5% (active)
13,NNC(=O)Oc1c(Cl)cc(Cl)cc1[N+](=O)[O-],104%
14,Nc1ccc(/C=N/Nc2ccnc3c(O)cccc23)c2cccnc12,63.9%
15,O=S(=O)(O)c1ccc(Cl)cc1,101%
16,COc1cc(-c2nn(-c3cccc(NC(=O)NCCNC(=O)c4cccc(C(F)(F)F)c4)c3)cc2-c2ccncc2)ccc1Cl,24.1%
17,CCOC(=O)c1cc(C(=O)c2cc(OC)c(OC)c(OC)c2)n2ccc(-c3cc[n+](CC(=O)c4cc(OC)c(OC)c(OC)c4)cc3)cc12,69.4%
18,CCOC(=O)c1cc(C(=O)c2cc(OC)c(OC)c(OC)c2)n2nc(C)ccc12,55.9%
19,CCOC(=O)c1cc(C(=O)c2ccc(Cl)cc2)n2ccc(-c3cc[n+](CC(=O)c4ccc(OC)cc4)cc3)cc12,83.2%
20,C/C=C/CSC(C)(C)C(=O)NC,99.5%
